Assay outcomes deposited in PubChem by several laboratories.
This is a sample that favours compounds with a hit; in the whole collection about 0.54% have one here.
Rtt109 Vps75 = blocks Candida albicans Rtt109/Vps75 acetyltransferase activity; AID 540336; inhibition, % at 34.9 µM; 330,000 compounds, 0.16% hits; Q5AAJ8; purified Rtt109/Vps75, ThioGlo CoA-SH fluorescence, 4 h;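 active = inhibition of at least 50% in every replicate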
PDI inh = PDI (human) enzyme inhibition | P07237 | PDI insulin aggregation turbidity, A650, 90 min | inhibition, % at 10 µM | 350,000 compounds, 0.052% hits;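 active = mean inhibition across replicates of 30% or more, whatever share of single replicates reach that level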
Efflux pump inh = blocks antifungal efflux pumps in multiplex yeast assay; S. cerevisiae Candida pump triplex, Nile Red efflux; inhibition, % at 10 µM; 330,000 compounds, 0.44% hits; AID 485275;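 active = plate passing quality check with inhibition over a set limit, or well fluorescence over plate mean plus 4 SD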;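 note: Nile Red retained in pooled yeast measured as flow cytometry median fluorescence; 0% = buffer negative control and 100% = Enniatin B positive control; higher means more Nile Red kept so more efflux inhibition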
ERp5 block = blocks human ERp5 reductase activity on insulin. Q15084. ERp5 insulin aggregation, absorbance 650 nm, 90 min. inhibition, % at 9.99 µM. 350,000 compounds, 0.05% hits. AID 651711;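 active = mean replicate inhibition above about 25%, with every replicate also reaching it, limit read from the data, passing the limit was not always enough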
Target sequence (Q15084 whole entry, looked up): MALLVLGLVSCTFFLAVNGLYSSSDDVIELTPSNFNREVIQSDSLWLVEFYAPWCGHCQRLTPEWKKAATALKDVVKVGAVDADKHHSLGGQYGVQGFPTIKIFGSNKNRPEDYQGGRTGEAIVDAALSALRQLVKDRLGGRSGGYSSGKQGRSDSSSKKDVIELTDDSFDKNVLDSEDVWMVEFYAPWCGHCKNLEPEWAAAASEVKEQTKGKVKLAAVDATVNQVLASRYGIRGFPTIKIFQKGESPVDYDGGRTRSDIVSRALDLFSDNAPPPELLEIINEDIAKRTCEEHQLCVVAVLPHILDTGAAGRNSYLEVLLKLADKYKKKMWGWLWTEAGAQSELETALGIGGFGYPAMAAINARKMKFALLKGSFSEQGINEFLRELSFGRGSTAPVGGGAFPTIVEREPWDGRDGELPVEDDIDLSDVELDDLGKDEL
PvdQ acylase = P. aeruginosa PvdQ acylase inhibition; inhibition, % at 10 µM; AID 488965; 340,000 compounds, 0.063% hits; purified PvdQ acylase, fluorescence plate reader; in the data active = inhibition above about 30%, passing the limit was not always enough;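 note: 0% = vehicle neutral wells and 100% = reference inhibitor wells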
Yeast cmpd fluor = flagged as fluorescent in efflux inhibitor counter-screen; S. cerevisiae AD/pABC3, compound fluorescence, flow cytometry; fluorescence ratio to DMSO, % at 10 µM; shares compounds with Efflux pump inh; AID 588517; 1,700 compounds, 4% hits;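 active = fluorescence ratio to DMSO above its plate's cutoff, the plate mean ratio plus 5 SD, cut at about 210% in these data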;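 note: unstained yeast with no Nile Red so the signal is compound autofluorescence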
Mdr1 pump inh = inhibitors of Candida albicans Mdr1 efflux pump; shares compounds with Efflux pump inh; inhibition, % at 10 µM; S. cerevisiae AD/CaMDR1, Nile Red efflux, flow cytometry; 1,700 compounds, 1% hits; in the data active = inhibition above about 26%;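 note: 0% = DMSO vehicle and 100% = reference inhibitor; higher means more Nile Red retained so more efflux inhibition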
CaCdr2 efflux inh = inhibitors of Candida albicans Cdr2 efflux pump | shares compounds with Efflux pump inh | S. cerevisiae AD/CaCDR2, Nile Red retention, flow cytometry | Nile Red retention ratio vs DMSO, % at 10 µM | 1,700 compounds, 4% hits | AID 588520; in the data active = Nile Red retention ratio vs DMSO above about 190%;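 note: higher ratio means more blocking of Cdr2 efflux of the dye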
CaCdr1 efflux inh = Candida Cdr1 efflux pump inhibition | shares compounds with Efflux pump inh | S. cerevisiae AD/CaCDR1, Nile Red efflux, flow cytometry | inhibition, % at 10 µM | 1,700 compounds, 1% hits | AID 588522;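 active = inhibition above the screen-wide mean plus twice its standard deviation, cut at about 32% in these data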
* = called active by the depositor; . = not tested or not shown.

SMILES	Rtt109 Vps75	PDI inh	Efflux pump inh	ERp5 block	PvdQ acylase	Yeast cmpd fluor	Mdr1 pump inh	CaCdr2 efflux inh	CaCdr1 efflux inh
COc1ccc2c3c([nH]c2c1)[C@@H](CO)N(C(=O)C1CC1)CC31CCN(C)CC1	.	.	.	-2.1	.	.	.	.	.
COc1ccc(C(C#N)c2nc3ccccc3nc2Cl)cc1 (stereo not given)	-13.6	9.8	0.2	-1.4	2.8	.	.	.	.
COc1ccc(-c2nncnn2)cc1	.	.	0.1	.	.	.	.	.	.
O=c1c2ccccc2[nH]c(=S)n1CCN1CCc2ccccc2C1	-1.7	2.6	0.8*	2.8	-8.0	99.0	-0.3	107.2	0.0
CCC(=O)N1C[C@@H](C)[C@H](OC)CN(C)C(=O)c2ccc(NC(=O)c3cnccn3)cc2OC[C@H]1C	.	.	.	7.5	.	.	.	.	.
CC(C)(C)C(=O)NCC12C=CC(O1)C1C(=O)N(c3ccccc3)C(=O)C12 (stereo not given)	-0.9	8.2	0.1	2.3	-7.3	.	.	.	.
COC(=O)c1cc(OC)c(OC)cc1NC(=O)c1cc(-c2ccccc2)nc2ccccc12	-9.9	-5.2	0.2	.	-17.5	99.8	-0.1	101.8	0.0
COc1cccc(NC(=O)c2cc3c(=O)n4ccccc4nc3n(CC(C)C)c2=N)c1	14.3	-21.5	1.6*	0.3	-4.5	98.6	-0.3	95.1	0.1
Clc1ccccc1CSc1nncn1NC/C=C/c1ccccc1	6.1	1.7	7.6*	1.4	5.7	103.4	-0.1	112.4	0.0
COc1ccc(CNC(=O)COC(=O)c2ccc(S(=O)(=O)N3CCOCC3)cc2)cc1	4.9	-2.5	-0.2	-1.4	-0.9	.	.	.	.
Nc1cc2c(cc1C(=O)c1cccc(Br)c1)OCCO2	-1.6	-4.8	0.6*	.	-6.2	100.2	-0.3	103.6	0.2
CCN(CC)c1ccc(/C=C/c2cc(-c3ccccc3)c3ccccc3n2)cc1	-3.7	2.6	1.9*	-4.3	3.4	125.1	1.2	142.3	0.8
COc1cccc(-c2nnc(SC(C(=O)c3c[nH]c4ccccc34)c3ccccc3)n2C)c1 (stereo not given)	-6.4	0.8	0.8*	-1.3	-13.2	103.4	-0.1	103.6	0.1
CC1CCCN(CCCNS(=O)(=O)c2ccc3c(c2)CCN3C(=O)C2CC2)C1 (stereo not given)	-10.2	5.0	1.4*	13.0	-5.1	115.3	0.3	110.2	0.2
COC(=O)c1cc(OC)nc2c1c(=O)n(C)c(=O)n2C	2.6	-2.6	9.6*	.	9.1	98.2	-0.1	95.6	-0.1
O=C(C[C@H]1CC[C@@H]2[C@H](COC[C@H](O)CN2C(=O)c2ccccc2)O1)N1CCc2ccccc2C1	.	.	.	-0.5	.	.	.	.	.
NC(=O)c1nsc(C(=O)N(c2ccccc2)C(C(=O)NCc2ccc(F)cc2)c2ccc(O)cc2)c1N (stereo not given)	-16.5	-6.7	0.1	-0.3	-12.8	.	.	.	.
O=C(Nc1ccc(N2CCOCC2)c2nonc12)C1CCCC1	-5.5	14.0	0.2	.	-12.3	.	.	.	.
CCCN(CCC)CCNS(=O)(=O)c1ccc2c(c1)CCN2C(=O)C1CCC1	-0.2	-2.2	-0.1	.	-13.2	106.8	0.1	99.6	0.1
CCOc1ccc(CNC(=O)NS(=O)(=O)c2ccc(OC)cc2)cc1	7.7	8.7	5.9*	.	-2.1	97.6	0.1	107.2	-0.1
COC(=O)c1cc(-c2ccc(Br)cc2)c2c(=O)n(C)c(=O)n(C)c2n1	1.6	-6.8	-0.1	-1.5	-19.0	.	.	.	.
Cc1c(C(=O)N/N=C/c2c(O)ccc3ccccc23)nnn1-c1nonc1N	-4.6	-11.5	1.0*	2.2	1.6	87.6	-0.4	94.0	0.0
CC(C)(C)C(=O)CSc1ncccn1	-10.2	-3.3	0.6*	1.9	5.5	95.3	-0.5	93.0	0.0
CC[n+]1c(C)sc2cc(OC)ccc21	1.9	4.7	0.0	2.1	-12.0	.	.	.	.
COCC(=O)Nc1ccc2c(c1)C(=O)N(C)C[C@@H](OC)[C@@H](C)CN(C(C)=O)[C@H](C)CO2	.	.	.	0.4	.	.	.	.	.
SMILES	Rtt109 Vps75	PDI inh	Efflux pump inh	ERp5 block	PvdQ acylase	Yeast cmpd fluor	Mdr1 pump inh	CaCdr2 efflux inh	CaCdr1 efflux inh
CCOc1ccccc1/C=N/NC(=O)c1nnn(-c2nonc2N)c1CN1CCC(C)CC1	-0.3	12.7	0.6*	5.9	-2.2	85.5	-0.1	93.2	-0.4
CN(C)C(=O)C[C@H]1CC[C@H]2[C@@H](COc3ccc(NC(=O)c4cnccn4)cc3C(=O)N2C)O1	.	.	.	4.1	.	.	.	.	.
N#CC(=Cc1ccncc1)c1ccccc1	1.9	-5.5	.	3.0	8.4	.	.	.	.
O=C(C1CCC1)N1CCc2cc(S(=O)(=O)Nc3ccc4c(c3)OCCO4)ccc21	-13.4	8.1	-0.1	0.1	-5.2	111.5	0.1	95.1	-0.1
CC(C)(C)NC(=O)NC(=O)CSc1ncccn1	0.7	-1.9	0.1	-7.9	-12.1	.	.	.	.
COc1ccc(NC(=O)CN(C)C(=O)/C=C/c2cn(-c3ccccc3)nc2-c2ccc(C)cc2)cc1	-0.8	-0.8	0.5*	-4.7	-2.0	91.0	-0.4	112.4	-0.1
COCO/C=C(\NC(C)=O)c1ccccc1	-0.6	4.4	1.0*	0.2	-11.7	114.6	-0.3	104.2	0.0
Cc1cnc(C(=O)NC2CC(C)(C)Cc3c2cnn3-c2ccccc2)cn1 (stereo not given)	5.1	-4.3	1.2	10.3	-8.0	97.6	0.1	107.2	-0.1
Cc1cc(NC(=O)CCC(=O)N(Cc2cccs2)C(C(=O)NC2CCCC2)c2ccccc2)no1 (stereo not given)	11.9	-13.9	0.2	.	22.3	82.2	0.0	95.4	-0.2
O=S(=O)(c1ccc(F)cc1)N1CCN(c2ncccn2)CC1	5.8	-3.0	0.1	2.8	-11.6	.	.	.	.
CN(C)c1ccc2c(c1)[C@H]1C[C@@H](CC(=O)N3CCCCC3)O[C@@H](CO)[C@H]1O2	.	.	.	4.0	.	.	.	.	.
CN=C1S/C(=C\c2ccc(Cl)cc2)C(=O)N1C	-6.1	0.3	-0.1	1.3	13.8	.	.	.	.
N=c1c(C(=O)NCc2ccc3c(c2)OCO3)cc2c(=O)n3ccccc3nc2n1Cc1cccnc1	8.2	-3.3	-0.2	.	-6.9	.	.	.	.
CCn1c(C(=O)N2CCCC(C(=O)NCCc3ccc(C)cc3)C2)cc2sccc21 (stereo not given)	0.6	-2.1	1.0*	.	-17.1	103.0	0.0	93.5	0.1
CCOc1ccc(-c2c(C(=O)N/N=C/c3ccccc3)nnn2-c2nonc2N)cc1	-3.9	10.7	0.2	-0.2	-10.9	94.0	-0.1	103.8	0.0
Cc1cc(OCc2cc(C(=O)N(C)Cc3ccccn3)no2)cc(C)c1Cl	5.9	0.6	0.6	5.1	-6.6	89.9	-0.2	100.1	0.1
